Holding throughout (assay): NCI-60 one-dose screen, 48 h (100 = growth as untreated, 0 = no growth, -100 = all killed)
Common to all, as to settings: 10 µM unless noted

The test system of experiment [1] is RPMI-8226 leukemia.
Experiment [2] relates to OVCAR-8 ovarian.
Experiment [3] deals with OVCAR-5 ovarian.
Experiment [4] concerns OVCAR-4 ovarian.
Experiment [5] relates to SK-OV-3 ovarian.
Experiment [6] relates to IGROV1 ovarian.
The subject of experiment [7] is OVCAR-3 ovarian.
In experiment [8] the test system is HS 578T breast.
The test system of experiment [9] is NCI/ADR-RES ovarian.
In experiment [10] the test system is T-47D breast.
Experiment [11] has as its system MDA-MB-435 melanoma.
The test system of experiment [12] is SW-620 colon.
The test system of experiment [13] is MCF7 breast.
For experiment [14], the system named is HCT-116 colon.
The test system of experiment [15] is KM12 colon.
Experiment [16] deals with BT-549 breast.
The test system of experiment [17] is HCC-2998 colon.

Results on eight compounds are retold here after PubChem BioAssay (NCI).

Molecules are shown by their SMILES. About 83,000 compounds went through this panel and 20% of them were active in at least one assay; those are over-represented in the sample as a whole.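 Percent growth is the endpoint: 0 to 100 indicates growth inhibition (40 means 60% inhibition), 0 means no net growth, and negative values indicate cell death.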 Values without a mark were called inactive. Activity calls are given as the source filed them. How the source made its calls: active means growth percent below 10; inactive means the rest.

As for `CC(C)(C)[Si](C)(C)OC1[C@@H](O[Si](C)(C)C(C)(C)C)[C@@H](CNC(=O)NC(=O)CCl)O[C@H]1n1cnc2c(NC(=O)Nc3ccccc3)ncnc21` (stereo partly specified), the growth is 16.7% in experiment [1]; 1.14% (active) in experiment [2]; 5.37% (active) in experiment [3]; -42.3% (active) in [4]; -92.9% (active) in experiment [5]; -50.4% (active) in [6]. Also, the growth in [7] is -82.1% (active); in experiment [8], -4.28% (active); in experiment [9] it was 20.3%; in experiment [10], -45.7% (active); in [11] it was -79.1% (active); in experiment [12] it was -49.7% (active). In addition, the results for the growth in experiment [13], in [14] and in [15] were -71.8% (active), -99% (active) and -79.4% (active), respectively.

Take `Cc1cc2c(c(C)c1Cl)C(=O)/C(=C/c1ccc(O)c(O)c1)O2`: the growth was 99.8% in experiment [2]; 117% in experiment [3]; 96.3% in experiment [4]; 96.9% in experiment [6]; 109% in experiment [7]; 94% in [8]. For the same compound, the growth in experiment [9] was 104%; in experiment [10] it was 90.5%; in [16], 104%; in experiment [11], 106%; in experiment [12] it was 105%; in experiment [13], 89.4%. The growth is 112% in experiment [14], 112% in experiment [17] and 109% in [15].

Regarding `Cc1nn(-c2ccccc2)c(Cl)c1/C=N\N=c1/sc2ccccc2n1C`, the growth in experiment [1] was 78.6%; in experiment [2], 98.2%; in experiment [3], 92.6%; in [4] it was 117%; in experiment [5], 94.7%; in [6], 96.2%. For the same compound, the growth in [7] is 111%; in [8], 104%; in [9], 104%; in experiment [10], 93.7%; in experiment [11], 102%; in experiment [13], 97%. Further, the growth was 84.5% in [14], 101% in [17] and 106% in [15].

Regarding `CSc1nc2sc3cccc(Cl)c3n2c(=N)c1C#N`, the growth was 90.7% in experiment [1]; 99.3% in experiment [2]; 119% in [3]; 93.4% in experiment [6]; 110% in [7]; 98.2% in experiment [8]. The growth in [9] was 103%; in experiment [10], 83.9%; in experiment [16] it was 96.7%; in [11], 104%; in experiment [12] it was 102%; in experiment [13] it was 88.4%. In addition, the growth was 101% in experiment [14], 106% in experiment [17] and 101% in experiment [15].

In the case of `CN(C)c1ccc(C2C(C#N)=C(/N=C/c3ccccc3)Oc3c2ccc2ccccc32)cc1` (stereo unspecified), the growth is 70.6% in [1]; 99.5% in [3]; 97.4% in experiment [4]; 66.8% in experiment [5]; 49.8% in experiment [6]; 43.7% in experiment [7]. The growth in [8] is 66.7%; in [9], 54.4%; in experiment [10] it was 83.1%; in [16], 69.6%; in experiment [11], 4.53% (active); in [13], 54.3%. Further, the growth in experiment [14] is 56.5%; in [17], 104%; in [15] it was 58.8%.

Take `COC(=O)C(CC=O)C(=O)C(=O)Nc1cccc(C(F)(F)F)c1` (stereo unspecified): the growth in experiment [2] was 90.5%; in experiment [3] it was 112%; in experiment [4] it was 105%; in experiment [5], 93.5%; in [6] it was 102%; in [7], 106%. For the same compound, the growth in [8] is 90.6%; in experiment [9], 107%; in [10], 77.4%; in experiment [16], 101%; in [11], 107%; in experiment [12], 95.6%. Further, the growth is 104% in experiment [13], 90.1% in [14], 97% in experiment [17] and 100% in experiment [15].

As for `CC(C)=CCC[C@](C)(O)[C@H]1CC[C@]2(C)[C@@H]1CC[C@@H]1[C@@]3(C)C/C(=C/c4ccccc4)C(=O)C(C)(C)[C@@H]3CC[C@]12C`, the growth in experiment [1] was 79.3%; in experiment [3] it was 102%; in [4], 89.2%; in experiment [5] it was 97.8%; in experiment [6], 101%; in [7], 103%. Besides, the growth in experiment [8] is 91.3%; in experiment [9] it was 100%; in [10], 87.4%; in experiment [16] it was 100%; in experiment [12] it was 80.4%; in [13] it was 94.6%. Further, the growth was 85.1% in [14], 98.8% in experiment [17] and 90% in experiment [15].

As to `Oc1ccc(C2c3ccccc3Oc3ccccc32)c2cccnc12`, the growth was 28.8% in experiment [1]; 44.9% in [3]; 30.6% in experiment [4]; 31.4% in [5]; 20.4% in [6]; 56.5% in [7]. The growth was 77.6% in experiment [8]; 7.48% (active) in experiment [9]; 31.1% in experiment [10]; 29.3% in experiment [16]; 27.3% in [11]; 23.5% in [12]. Moreover, the growth in [13] is 17.4%; in experiment [14], 20.1%; in experiment [17], 35.4%.
